Compound activity (PubChem)
Rows were chosen to be rich in hits. Some 22% of all compounds tested hit in one or more screens of this group.
CYP2C19 inhib: blocks human cytochrome P450 2C19; inhibition, % at 5 µM; AID 778; CYP2C19 Supersomes, luciferin-H EGE luminescence, 30 min; P33261; actives 21% (n = 96,000);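 active = CYP2C19 inhibition above a set limit at 5 µM in the primary screen, cut at about 50% in these data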;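 also: plate controls were negative control wells for no effect and 2.5 mM tranylcypromine positive control for full effect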
Target sequence (P33261 whole entry, looked up): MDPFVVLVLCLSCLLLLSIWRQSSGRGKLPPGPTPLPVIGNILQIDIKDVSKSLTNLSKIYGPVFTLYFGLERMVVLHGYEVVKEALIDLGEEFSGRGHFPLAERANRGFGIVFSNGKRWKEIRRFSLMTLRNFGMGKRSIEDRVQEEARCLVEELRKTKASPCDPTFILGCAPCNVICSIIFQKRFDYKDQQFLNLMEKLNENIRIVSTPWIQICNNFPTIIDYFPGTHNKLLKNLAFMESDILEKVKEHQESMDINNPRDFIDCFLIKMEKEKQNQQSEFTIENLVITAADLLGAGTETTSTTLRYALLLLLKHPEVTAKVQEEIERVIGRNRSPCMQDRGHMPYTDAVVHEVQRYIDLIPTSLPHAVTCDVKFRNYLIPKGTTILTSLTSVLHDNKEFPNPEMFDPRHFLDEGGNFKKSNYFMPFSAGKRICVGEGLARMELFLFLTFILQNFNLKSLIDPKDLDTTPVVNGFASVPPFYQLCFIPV
CYP2C9 act: activators of human CYP2C9. P11712. recombinant CYP2C9, luciferin-H conversion, luminescence; hits give high values; factor 1 = untreated enzyme, 0 = blocked. activation factor at 5 µM. actives 1.4% (n = 96,000). AID 1024;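 active = activation factor of 2 or more for CYP2C9 at a 5 µM dose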;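 also: 0 = sulfaphenazole-blocked wells and 1 = vehicle-only wells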
Measles CPE: protection of cells from measles virus. Measles virus-infected cells, CPE protection, absorbance. protection (pct of control), % at 4 µM. actives 1.5% (n = 140,000). AID 841; in the data active = protection mostly above about 24%, no sharp cut-off; inactive = mostly below about 26%
CYP2C9 inhib: blocks human cytochrome P450 2C9; P11712; CYP2C9 Supersomes, luciferin-H conversion, luminescence; inhibition, % at 5 µM; actives 20% (n = 96,000); AID 777;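 active = blocking of liver enzyme CYP2C9 beyond about 50% at 5 µM, limit read from the data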
CYP2C19 act: increases human CYP2C19 enzyme activity; recombinant CYP2C19, luciferin-H EGE luminescence; hits give high values; 0 = fully inhibited enzyme, 1 = untreated enzyme; activation factor at 5 µM; 96,000 tested, under 10 active;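 active = activation factor of at least 2 at 5 µM in the primary screen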;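 also: 0 = wells with 2.5 mM tranylcypromine and 1 = vehicle-only wells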
* marks the source's active call; other numbers are inactive results; nt = no result shown.

SMILES | CYP2C19 inhib | CYP2C9 act | Measles CPE | CYP2C9 inhib | CYP2C19 act
COC(=O)C1CCCN1S(=O)(=O)c1ccc2ccccc2c1 (configuration not stated) | 38 | 2.7* | 7 | -169 | 0.6
CC1=CCC2C(=O)N(Cc3ccccc3)C(=O)C2C1 (configuration not stated) | 40 | 0.7 | 3 | 32 | 0.6
O=C(NC1CCSC1=O)c1ccc(Cl)cc1 (configuration not stated) | -2 | 1.1 | 13 | -13 | 1
Cc1cc([N+](=O)[O-])nn1CCCC(=O)Nc1cc(Oc2ccc(F)cc2)cc([N+](=O)[O-])c1 | nt | nt | 4 | nt | nt
CCOc1ccc(Cl)cc1CNCCNCCO | -12 | 1.1 | 5 | -12 | 1.1
CCOc1ccc(OCc2cccc(C(=O)O)c2)cc1 | 100* | 0 | 24 | 99* | 0
CCOc1ccc2oc(-c3ccccc3)c(C(=O)O)c2c1 | -10 | 1.1 | 17 | -12 | 1.1
COc1cc(C(=O)Nc2ccc(OCC(=O)O)cc2)cc(OC)c1OC | -16 | 1.1 | 10 | -7 | 1.2
O=C(c1cccnc1)N(Cc1ccccc1)C1(C(=O)Nc2ccccc2)CCCCC1 | nt | nt | 29 | nt | nt
Cc1ccc(OCCCCn2cnc3ccccc32)c(C)c1 | 35 | 0.6 | 3 | 38 | 0.7
CCc1cccc(CC)c1NC(=O)c1cccc(N)c1 | -1 | 1 | 7 | 4 | 1
COc1ccc(CN=CC2=C(O)CNC2=O)cc1OC | -15 | 1.2 | 3 | -17 | 1.2
COCCOC(=O)C1=C(C)NC2=C(C(=O)CCC2)C1c1ccc2c(c1)OCO2 (configuration not stated) | 84* | 0 | 35 | 96* | 0.2
COc1ccc(C(=O)c2sc(Nc3cccc(OC)c3)c(C(=O)Nc3cccc(C)c3C)c2N)cc1 | 40 | 0.5 | 2 | 52* | 0.6
Cc1cc(=O)oc2cc(OCC(O)CN3CCc4ccccc4C3)ccc12 (configuration not stated) | 65* | 0 | 2 | 100* | 0.4
CCOC(=O)c1nc(N)c(=O)n(-c2ccccc2)n1 | 16 | 1 | 17 | 2 | 0.8
CC(C)CC(NC(=O)C1CCC(C)CC1)C(=O)NCc1cccnc1 (configuration not stated) | 30 | 0.5 | 6 | 54* | 0.7
CCOC(=O)c1sc(C)c2c1NC1(CCCCC1)NC2=O | 40 | 0.5 | 23 | 47 | 0.6
CCOC(=O)C1C(=O)OC(C)(C)C1C(C)C(=O)c1ccccc1 (configuration not stated) | 73* | 0.7 | 1 | 28 | 0.3
Cc1csc2ncc(C(=O)NCCc3ccccc3)c(=O)n12 | 54* | 1.2 | 10 | -17 | 0.5
Cc1cn(C(=O)C(C)N2C(=O)c3ccccc3C2=O)c(C)n1 (configuration not stated) | 50* | 0.8 | 9 | 25 | 0.5
O=C(CCS(=O)(=O)c1cccs1)Nc1ccc(C(=O)NCc2ccccc2)cc1 | 78* | 0.4 | 2 | 60* | 0.2
O=C(Nc1ccc2c(c1)OCCO2)c1cccc(S(=O)(=O)N2CCOCC2)c1 | 5 | 1 | 5 | 5 | 0.9
Cc1nn(Cc2c(F)c(F)c(F)c(F)c2F)c(C)c1NC(=O)c1ccc(COc2ccccc2Cl)o1 | 53* | 0.4 | 6 | 59* | 0.5
Brc1cccc(-c2nnco2)c1 | 10 | 1.2 | 6 | -20 | 0.9
SMILES | CYP2C19 inhib | CYP2C9 act | Measles CPE | CYP2C9 inhib | CYP2C19 act
CC(=O)Nc1ccc(S(=O)(=O)NC2=C(N3CCN(c4ccc(F)cc4)CC3)C(=O)c3ccccc3C2=O)cc1 | 26 | 0.4 | 4 | 61* | 0.7
COc1ccc(C(=O)Nc2cc(Cl)ccc2Cl)c(OC)n1 | 13 | 0.7 | 21 | 27 | 0.9
CC1=C(C(=O)NC2CCCC(C)C2C)C2(CCCCC2)OC1=O (configuration not stated) | 18 | 0.9 | 15 | 10 | 0.8
CCC(Sc1nc(=O)cc(N)n1CCc1ccccc1)C(=O)Nc1ccccc1C#N (configuration not stated) | 20 | 0.8 | 4 | 24 | 0.8
Cc1cc(C)cc(C(=O)NC(=S)Nc2ccc(Cc3ccncc3)cc2)c1 | nt | nt | 6 | nt | nt
COC(=O)c1cc(Br)c(=O)n(CCN2CCCC2)c1 | 7 | 1 | 3 | 4 | 0.9
CCN(c1cccc(C)c1)S(=O)(=O)c1ccc2c(c1)CCN2C(C)=O | 34 | 0.6 | 5 | 38 | 0.7
